Test results from PubChem BioAssay (NCI).
Compounds without any hit were thinned out: in the full panel of roughly 83,000, 20% have a hit.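 48-hour exposure, single concentration, 96-well plates; percent growth endpoint where 0 means no net growth. Active: below 10.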 A number with no mark means an inactive call. Active and inactive are the calls of the source.

What was measured:
Test in all cases: NCI-60 one-dose screen, 48 h (100 = growth as untreated, 0 = no growth, -100 = all killed)
Conditions in all cases: 10 µM unless noted
SK-MEL-2 melanoma = system: SK-MEL-2 melanoma
EKVX NSCLC = system: EKVX NSCLC
SN12C renal = system: SN12C renal
UO-31 renal = system: UO-31 renal
TK-10 renal = system: TK-10 renal
ACHN renal = system: ACHN renal
CAKI-1 renal = system: CAKI-1 renal
A498 renal = system: A498 renal
CCRF-CEM leukemia = system: CCRF-CEM leukemia
MOLT-4 leukemia = system: MOLT-4 leukemia

| SMILES | growth (SK-MEL-2 melanoma) | growth (EKVX NSCLC) | growth (SN12C renal) | growth (UO-31 renal) | growth (TK-10 renal) | growth (ACHN renal) | growth (CAKI-1 renal) | growth (A498 renal) | growth (CCRF-CEM leukemia) | growth (MOLT-4 leukemia) |
| --- | --- | --- | --- | --- | --- | --- | --- | --- | --- | --- |
| CCOC(=O)c1c(C)nc2c(c1N)/C(=C/c1ccc(OC)cc1)C(=O)N2Cc1ccccc1 | 64.6% | 75.6% | 57.4% | 56.6% | 97.2% | 71.1% | 78.6% | 74.4% | 48.9% | 15.9% |
| Cc1cccc[n+]1C1c2ccccc2-c2ccccc21 | 90.2% | 93.8% | 94.2% | 90.7% | 89.5% | 107% | 100% | 82.9% | 78.5% | 98.3% |
| Clc1c(Cl)[n+](Cc2ccc3ccccc3c2)cn1Cc1ccc2ccccc2c1 | -55% (active) | 38.7% | 28.1% | 70.7% | -63% (active) | 84.7% | 89.7% | 54.7% | 6.14% (active) | -0.428% (active) |
| CCOC(=O)c1c(C)nc2c(c1N)CC(=O)N2Cc1ccc(OC)cc1 | 51.2% | 47.7% | 41.1% | 33.8% | 0.0562% (active) | 28.4% | 76.4% | 63.5% | 117% | 90.3% |
| COc1ccc(C(=O)N2c3ccccc3Sc3ccccc32)c(C(F)(F)F)c1 | 47% | 45.6% | 40.1% | 39.8% | 57.4% | 32.5% | 31.8% | 8.71% (active) | 22.4% | 15.1% |
| CCn1c(-c2cc3c([nH]c4ccccc43)c(-c3cccc(O)c3)n2)n[nH]c1=S | -22.2% (active) | 56.9% | 63.6% | 47.3% | 9.38% (active) | 61.1% | 47.9% | 35% | 28% | 25.6% |
| COc1ccc(CNc2c3ccccc3nc3ccccc23)c(OC)c1 | 94% | 51.1% | 31% | 28% | 54.4% | 25.8% | 36.2% | -11.5% (active) | 55.4% | 18.5% |
| CCCCCCCCCCCCCCCCCC1=NC(C)(C)CN1CC(C)O (stereo not given) | 84.6% | 78.8% | 49.8% | 68.8% | 81.6% | 80.6% | 84.7% | 79.1% | 47.1% | 34.9% |
| CCN1C(=O)N(CC)C2Nn3c(s/c(=C\c4ccccc4Br)c3=O)=NC21 (stereo not given) | 48.5% | 44.4% | 35.4% | 55% | 81.5% | 30.5% | 21.5% | -0.799% (active) | 15.2% | 23.2% |
| N=C(N)c1ccc(-c2ccc(-c3ccccc3)s2)cc1 | 105% | 84.6% | 70.3% | 83.5% | 108% | 68.3% | 14.5% | 89.1% | 21% | -3.58% (active) |
| COc1cc(C(=O)n2nc(N3CCOCC3)c3cc(-n4cccc4)ccc32)cc(OC)c1OC | 92.1% | 60.6% | 69% | 32.9% | 88.4% | 49.8% | 60.6% | 0.812% (active) | 36.4% | 33.1% |
| CC1(C)OB(O)c2cc(-c3nc4ccc5[nH]ncc5c4c4c3CCCC4)ccc21 | 59.3% | 71.8% | 51.2% | 34.4% | 73.4% | 21.1% | 20.8% | 21.9% | 50.2% | 30.7% |
| CC(=O)Oc1ccc(OC(C)=O)c2ccccc12 | 113% | 92.3% | 85.8% | 23.7% | 103% | 75.7% | 100% | 118% | -6.08% (active) | -13.9% (active) |
| Cc1n[nH]c2ccc(Br)cc2c1=O | 99.4% | 110% | 106% | 75.8% | 104% | 100% | 103% | 83.7% | 89.2% | 92.8% |
| NS(=O)(=O)c1ccc(-c2cc(-c3nnc(SCC(=O)Nc4ccc(C(=O)/C=C/c5ccc(Cl)cc5)cc4)n3-c3ccccc3)c3ccccc3n2)cc1 | 105% | 96.2% | 94.9% | 84% | 96.4% | 106% | 77.1% | 49.9% | 90.3% | 68.5% |
| CC1=C2[C@@H](CC1)[C@]1(C)O[C@@](C3CCCCC3)(C[C@H]1OC(=O)CO)[C@H]2OC(=O)/C=C/c1ccccc1 | 80.3% | 83.3% | 32.1% | -5.9% (active) | 97.6% | 3.28% (active) | 78.4% | -89.9% (active) | 78.5% | 67.9% |
| O=[N+]([O-])c1ccc(-c2cn3nc(-c4c[nH]c5ccccc45)sc3n2)cc1 | 109% | 91.2% | 91.9% | 72.8% | 102% | 96.8% | 91% | 85.9% | 90.2% | 88.6% |
| C#CCOc1cccc(-c2ncnc3cc(NC(=O)C=C)ccc23)c1 | 46.7% | 72.2% | 15% | 15% | 13.8% | 25.5% | 15.9% | 44.5% | 8.7% (active) | 30.8% |
| O=C(O)c1cn(C2CC2)c2cc(N3CCN(C(=O)Nc4nc(-c5ccc(Br)cc5)cs4)CC3)c(F)cc2c1=O | -17% (active) | 24.5% | 6.36% (active) | 14% | 34.9% | 17% | 42.4% | -7.91% (active) | 6.67% (active) | 8.35% (active) |
| COC(=O)C(Cc1ccccc1)NC(=O)c1ccc(NC(=O)c2[nH]c(C)c(Cl)c2Cl)c(OC(C)C)c1 (stereo not given) | 105% | 101% | 16% | 94.8% | 53.5% | 40.3% | 90% | 86.8% | 73.2% | 84.9% |
| CN1C(=O)/C(=C/c2ccc(C(=O)Nc3ncc(Cc4cccc(Cl)c4)s3)cc2)SC1=S | 91.7% | 55.9% | 84.2% | 55.6% | 56% | 33.2% | 26.3% | 74.9% | 69.3% | 52.4% |
| COc1cccc(NCc2nnc(Nc3ccc(Cl)cc3)c3ccccc23)c1 | -34.4% (active) | -0.284% (active) | 14.5% | -42.5% (active) | -40.9% (active) | -5.35% (active) | 9.01% (active) | -26.8% (active) | -4.42% (active) | -27.2% (active) |
| Cc1ccc2c(-c3nnc(N)s3)cc(=O)oc2c1C | 110% | 97.3% | 99.8% | 80.2% | 102% | 103% | 94.1% | 85.1% | 39.2% | 102% |
| CN1CCN(C(=O)[C@@]2(C)CC[C@]3(C)CC[C@]4(C)C(=CC[C@@H]5[C@@]6(C)CCC(=O)NC(C)(C)[C@@H]6CC[C@]54C)[C@@H]3C2)CC1 | 78.3% | 79.6% | 58% | 48.3% | 79.4% | 69.9% | 42.5% | 73.1% | 29% | 15.8% |
| CSc1nn2c(-c3ccc4ccccc4c3)ccnc2c1C#N | -7.77% (active) | 33.5% | 23.4% | 16.7% | -2.29% (active) | 16% | 22.4% | 21.9% | 41% | 28.5% |
| C=C(CNCCc1ccc(O)cc1)[C@@H]1CC[C@]2(CO)CC[C@]3(C)[C@H](CC[C@@H]4[C@@]5(C)CCC(=O)C(C)(C)[C@@H]5CC[C@]43C)[C@@H]12 | 37.5% | 80% | 24.5% | 27.1% | 67.4% | 12.6% | 58.2% | 84.1% | -9.98% (active) | 1.2% (active) |
| CCN1C2CCC1/C(=C\c1ccc(F)cc1)C(=O)/C2=C/c1ccc(F)cc1 | 58.9% | 57.2% | 44.5% | 53.6% | 74.2% | 48.6% | 66.4% | 58.7% | 18.2% | 13.9% |
